# Only some compounds are listed: those with a hit (about 9.6% of all), similar ones and a draw of the others.
# L major viab – Leishmania major promastigote growth inhibition; 200,000 tested, 9% active; AID 1063; Leishmania major promastigotes, resazurin fluorescence viability; inhibition, % at 10 µM; in the data active means inhibition above about 50%;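 further: promastigotes grown with compound for 44 hours at 28 °C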
# Autophagy HCS – modulators of autophagy; MEF GFP-LC3 puncta imaging; test concentration mostly 10 µM; calls only at 10 µM (by protocol); 190,000 tested, 0.98% active;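 active means percentage of spot-positive cells more than 3 SD above its plate mean, without a fluorescence outlier flag or 80% toxicity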;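 further: spot-positive cell cutoff set from DMSO-treated cells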
# Insulin prom inh – TRM-6 insulin promoter activity inhibition | 130,000 tested, 0.9% active | TRM-6 cells (human fetal islet line), insulin promoter-eGFP reporter, imaging; reporter expression induced with tamoxifen | inhibition, % at 2 µM | AID 1273;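 active means inhibition above the mean plus 3 SD, with well images judged a real hit on visual review, cut at about 60% in these data, passing the limit was not always enough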
# bCat KO growth – beta-catenin-lacking colon tumor cell growth suppression; AID 818; viability, % at 10 µM; 140,000 tested, 1.5% active; HCT116 beta-catenin knockout viability, CellTiter-Glo, 60 h; stronger effect = lower value;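 active means viability at or under a set limit, the compound median less 4 SD, cut at about 6% in these data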;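 further: 0% = Hyamine 1622 control at 20 µM and 100% = untreated cell control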
# HCT116 PTEN-null – PTEN-deleted cell growth suppression; viability, % at 10 µM; HCT116 PTEN-null viability, CellTiter-Glo, 60 h; stronger effect = lower value; 140,000 tested, 1.2% active;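 active means viability at or below a set limit, 4 SD under the median of all tested compounds, cut at about 3.7% in these data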;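 further: PTEN knockout HCT116 line with beta catenin targeted HCT116 as companion control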
# Insulin prom up – MIN6 insulin promoter up-regulation; MIN6 insulin promoter-GFP reporter, high-content imaging; stronger effect = higher value; z-score at 5 µM; 190,000 tested, 0.3% active;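 active means z-score above 3 at 5 µM with at least 500 cells counted in the well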
# Starred values were filed as active, the others as inactive; i = inactive; ? = inconclusive; / = no result given; + = active, no number.
SMILES,L major viab,Autophagy HCS,Insulin prom inh,bCat KO growth,HCT116 PTEN-null,Insulin prom up
O=C(CN1CCN(Cc2ccc3c(c2)OCO3)CC1)N1CCc2[nH]c3ccc(F)cc3c2C1,99.1*,i,31.0,65.2,59.5,-1.12
Cc1ccc(S(=O)(=O)Cc2c(C)noc2C)cc1,-2.0,i,25.7,85.1,103.9,/
CCN(CC)S(=O)(=O)c1c(Br)cc(C)cc1Br,9.3,i,8.6,83.1,80.4,-0.69
CCCCCC(=O)N/N=C(\C)c1ccc(Cl)cc1,0.5,i,100.0*,87.1,73.5,0.43
N#CC(c1cccc(C(F)(F)F)c1)(c1ncc(C(F)(F)F)cc1Cl)N1CCOCC1 (centres undefined),96.1*,i,17.8,51.8,48.0,/
c1cc(CNC23CC4CC(CC(C4)C2)C3)ccn1,84.4*,i,13.3,/,/,-0.08
COc1ccc(OC)c(CCNC(=O)CS(=O)(=O)Cc2nc(-c3ccc(C)cc3)oc2C)c1,7.8,i,14.3,66.0,87.0,/
C/C(=N\NC(=O)c1ccc(Cl)c(Cl)c1)c1ccc(Br)s1,10.6,i,/,6.1*,3.6*,0.44
O=C1c2cccc(OCC(=O)N3CCCc4ccccc43)c2CCN1Cc1cccnc1,18.8,i,/,/,/,-0.45
COc1ccc2c(c1)sc(=N)n2C,100.5*,i,-15.4,/,/,?
COc1ccc(CN2CCN(CC(O)Cn3c4ccccc4c4ccccc43)CC2)cc1 (centres undefined),98.8*,i,10.7,16.0,13.9,-1.25
Cc1ccccc1C(=O)Nc1ccccc1C(=O)NCC(C)C,1.6,i,/,/,/,0.63
CC(=O)c1ccc(N2CCN(C(=O)Nc3ccc(Cl)cc3)CC2)cc1,13.7,i,63.6,/,/,/
COc1ccc(C2C(C(=O)Nc3ccccc3OC)=C(C)Nc3ncnn32)cc1 (centres undefined),-0.8,+,/,101.7,98.1,0.98
COc1ccc(-n2c(COc3ccc(C)cc3)nnc2SCc2ccc(C#N)cc2)cc1,68.1*,i,-35.3,66.1,57.0,-1.48
OCCN1CCN(c2ncnc3c2sc2nc(N4CCOCC4)c4c(c23)CCC4)CC1,28.9,i,/,65.6,65.1,-1.19
c1ccc(-c2nc(N3CCNCC3)nc3ccccc23)cc1,100.5*,i,-66.1,57.2,40.3,0.19
Cc1ccc(C)n1CCN1CCN(CC(=O)Nc2cc(C(F)(F)F)ccc2Cl)CC1,0.1,+,-57.7,19.1,22.6,-0.16
CC1(C)CC(N2CCCC2)=CC(=[N+]2CCCCC2)C1,99.8*,i,35.0,/,/,-4.07
O=C(NCc1ccco1)c1cc([N+](=O)[O-])ccc1N1CCOCC1,-3.5,i,/,/,/,0.37
CCCCC(c1nnnn1CC1CCCO1)N1CCN(c2cccc(C)c2C)CC1 (centres undefined),55.9*,i,54.5,55.6,64.6,-0.85
CC(=O)c1c(C)[nH]c(C(=O)COC(=O)c2cc(S(=O)(=O)N(C)c3ccccc3)ccc2Cl)c1C,7.8,i,22.2,91.5,90.1,-0.23
CCc1cccc(CC)c1NC(=O)COC(=O)CC1c2ccccc2CCN1S(=O)(=O)c1ccc(F)cc1 (centres undefined),97.8*,i,-23.7,66.9,66.7,2.81
NS(=O)(=O)c1ccc(NC(=S)NCC2CCCO2)cc1 (centres undefined),55.0*,i,1.3,84.5,93.5,-0.43
CCOCCCNC(=S)NCCNc1nc2c(C)cccc2cc1C#N,4.1,i,18.8,79.8,84.3,-0.2
SMILES,L major viab,Autophagy HCS,Insulin prom inh,bCat KO growth,HCT116 PTEN-null,Insulin prom up
Cc1ccc(/C=N/NC(=O)c2cccc([N+](=O)[O-])c2)o1,-7.4,i,20.0,94.4,96.3,0.43
COC(=O)c1cccc(NC(=O)Cn2cnc3c2c(=O)n(C)c(=O)n3C)c1,/,/,/,/,/,-1.02
S=C(NCCc1ccccc1)N1CCN(Cc2ccccc2)CC1,57.5*,i,/,88.8,89.0,-0.14
CC1=C(CCN2CCN(C3CCCC3)C(CCO)C2)C(C)(C)CCC1 (centres undefined),82.8*,i,/,/,/,-0.67
COc1ccc(N2CCN(C(=O)c3cc(-c4cccs4)nc4ccccc34)CC2)cc1,18.7,i,/,/,/,-0.24
O=[N+]([O-])c1ccc(/C=N/Nc2nc(N3CCCCCC3)nc(N3CCCCCC3)n2)o1,100.1*,?,-6.2,49.3,31.9,/
C=CCn1c(SCc2ccc(C#N)cc2)nnc1-c1ccc(C)cc1,78.1*,i,-58.8,71.2,81.8,-1.43
Cc1nc(Nc2ccc(S(=O)(=O)N3CCCCC3C)cc2)c2nnn(Cc3ccccc3)c2n1 (centres undefined),89.8*,i,11.5,51.0,51.0,1.4
CCOc1ccc(CC(C(N)=O)C(N)=O)cc1CN(C)C,-2.2,i,32.6,99.8,102.7,-0.19
COc1ccc(Oc2cn[nH]c2-c2ccc(O)cc2O)cc1,57.7*,i,38.5,86.1,81.5,-0.61
c1ccc(Cn2nnc3c(NCc4ccc5c(c4)OCO5)nc(C4CC4)nc32)cc1,1.2,+,/,17.3,11.6,-1
Cc1ccnc(SCC(=O)c2ccc(Br)cc2)c1C#N,5.1,i,61.1*,91.6,94.0,0.01
COc1ccc(C2c3[nH]c4ccccc4c3CCN2C(=O)c2cc3ncccn3n2)c(F)c1 (centres undefined),39.6,i,4.3,/,/,/
O=C(CCc1nc2ccccc2c(=O)[nH]1)NCc1ccco1,0.8,+,/,/,/,1.02
Cc1ccccc1CN(c1ccc(C(=O)N2CCc3ccccc3C2)cc1)S(C)(=O)=O,70.0*,i,-10.5,74.0,67.4,0.14
CCOc1ccc(S(=O)(=O)N2CCN(c3ccc(OC)cc3)CC2)c2cccnc12,15.6,i,-64.3,82.4,95.3,-1
Nc1c2ccccc2nc2ccccc12,/,/,/,/,/,-0.15
CCCCC(=O)Nc1ccc(NC(=O)c2cccnc2)cn1,-1.0,i,-15.2,104.4,94.5,-0.25
COC(=O)c1ccc(NC(=O)c2cc(-c3ccccn3)nc3ccccc23)cc1,-3.8,i,/,/,/,-0.38
Cc1cc2nnc(SCC(=O)Nc3cccc(S(=O)(=O)N4CCOCC4)c3)n2c2ccccc12,0.3,i,/,91.5,85.7,0.96
Cc1ccccc1C1NS(=O)(=O)N=C1N (centres undefined),-3.9,i,-35.1,96.7,97.0,-0.37
CCc1ccc(CSc2nccn2-c2ccccc2)cc1,-0.6,i,20.0,81.7,87.6,/
C[N+]12CCCCC1[C@@H](CO)CCC2 (some centres undefined),/,/,/,/,/,0.26
O=C(Cc1ccccc1)N1CCN=C1SCc1ccc([N+](=O)[O-])cc1,92.7*,i,/,69.8,76.9,-0.07
Cc1ccc(OCC(=O)NNC(=O)c2cc3ccccc3o2)cc1,-8.2,i,-233.3,92.3,100.0,/
O=C(NCCNC1CCC(c2ccccc2)CC1)c1ccc(F)cc1 (centres undefined),94.0*,i,/,/,/,-0.85
COc1cc(/C=N/NC(=O)c2ccc3nc[nH]c3c2)cc(OC)c1OC,/,/,/,/,/,0.13
CC(C)N(Cc1ccccc1)CC(O)COc1ccc(S(=O)(=O)N2CCOCC2)cc1Cl (centres undefined),100.0*,i,/,/,/,-0.15

# High-throughput results (PubChem BioAssay)
